PPARg SRC-2 ag = promotes SRC-2 coactivator recruitment by human PPARgamma; P37231; PPARgamma LBD-SRC-2 recruitment, biochemical; activation, % at 8 µM; hit rate 0.34% among 200,000; AID 1032; in the data active means activation above about 22%;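 further: 0% = vehicle and 100% = reference agonist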
Target sequence (P37231 whole entry, looked up, the tested form may be a part): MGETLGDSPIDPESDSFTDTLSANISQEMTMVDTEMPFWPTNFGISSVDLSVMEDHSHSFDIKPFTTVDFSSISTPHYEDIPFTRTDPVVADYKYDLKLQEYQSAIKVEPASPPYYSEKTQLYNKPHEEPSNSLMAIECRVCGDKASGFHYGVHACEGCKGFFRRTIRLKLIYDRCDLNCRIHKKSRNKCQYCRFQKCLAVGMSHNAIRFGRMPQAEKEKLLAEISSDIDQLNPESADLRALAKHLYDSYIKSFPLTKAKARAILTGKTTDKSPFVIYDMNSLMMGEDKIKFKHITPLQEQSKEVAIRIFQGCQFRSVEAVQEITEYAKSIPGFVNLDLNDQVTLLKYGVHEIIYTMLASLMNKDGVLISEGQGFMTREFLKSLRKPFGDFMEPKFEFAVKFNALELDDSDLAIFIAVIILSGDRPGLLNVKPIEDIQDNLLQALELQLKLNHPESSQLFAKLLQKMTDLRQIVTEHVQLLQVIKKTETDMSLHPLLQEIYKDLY
SRC1 TRFRET art = flags TR-FRET format artefacts in PPARgamma SRC-1 recruitment agonist screen | TR-FRET ratio at 8 µM | TR-FRET detection artefact counter-screen, emission ratio; hits give high values | hit rate 0.34% among 99,000; in the data active means TR-FRET ratio above about 2300
SRC3 TRFRET art = counter-screen for PPARgamma SRC-3 recruitment agonists: TR-FRET artefact; PPARgamma/SRC-3 format; hits give high values; AID 1048; hit rate 0.39% among 99,000; TR-FRET ratio at 8 µM
PPARg SRC-3 ag = PPARgamma-driven SRC-3 recruitment agonism; P37231; hit rate 0.26% among 200,000; AID 731; biochemical PPARgamma/SRC-3 coactivator recruitment assay; activation, % at 8 µM; in the data active means activation above about 23%;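 further: 0% = DMSO and 100% = reference agonist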
PPARg SRC1 recr = promotes SRC-1 coactivator recruitment by human PPARgamma; hit rate 0.41% among 200,000; PPARgamma-SRC-1 coactivator recruitment biochemical assay; AID 631; activation, % at 8 µM; in the data active means activation above about 19%;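 further: 0% = DMSO and 100% = reference agonist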
TR-FRET SRC-2 ct = TR-FRET artefact, counter-screen to PPARgamma/SRC-2 agonist assay; hit rate 0.4% among 200,000; TR-FRET ratio at 8 µM; AID 1049; hits give high values
PPARg SRC2 conf = human PPARgamma SRC-2 recruitment agonism, confirmation; shares compounds with PPARg SRC-3 ag; biochemical SRC-2 recruitment by PPARgamma; activation, % at 8 µM; hit rate 52% among 790; AID 1297; in the data active means activation above about 22%;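 further: 0% = vehicle alone and 100% = reference agonist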
PPARg SRC1 conf = human PPARgamma SRC-1 recruitment agonism, confirmation; shares compounds with PPARg SRC-3 ag; PPARgamma–SRC-1 coactivator recruitment biochemical assay; activation, % at 8 µM; hit rate 43% among 790; in the data active means activation above about 20%;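 further: 0% = vehicle wells and 100% = reference agonist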
PPARg SRC3 conf = confirmation of agonists of SRC-3 recruitment by human PPARgamma. shares compounds with PPARg SRC-3 ag. biochemical PPARgamma-SRC-3 coactivator recruitment, agonist mode. activation, % at 8 µM. hit rate 29% among 790. AID 1301; in the data active means activation above about 24%;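 further: 0% = vehicle wells and 100% = reference agonist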
* hit, by the source's call; . = not tested or not shown. An excerpt weighted towards active compounds, which were near 0.84% of everything screened. Unless noted, no stated cut-off is given here; in the data, active means TR-FRET ratio above about 2000; inactive means the rest.

SMILES | PPARg SRC-2 ag | SRC1 TRFRET art | SRC3 TRFRET art | PPARg SRC-3 ag | PPARg SRC1 recr | TR-FRET SRC-2 ct | PPARg SRC2 conf | PPARg SRC1 conf | PPARg SRC3 conf
Cc1cc(SCC(=O)c2ccc3c(c2)OCO3)nc2ccccc12 | 37.1* | . | . | 43.5* | 20.0* | 3038* | 70.0* | 57.5* | 47.1*
O=C(Nc1ccccc1C(=O)NCC1CCCO1)c1ccc(Cl)cc1Cl (stereo unspecified) | -1.4 | . | . | 11.4 | 21.7* | 1634 | 0.6 | -1.1 | 1.6
CSc1ccccc1-c1n[nH]c(=S)o1 | 95.6* | 4008* | 3610* | 44.5* | 69.5* | 3652* | 50.5* | 33.0* | 34.1*
CCOC(=O)c1c(NC(=O)CSc2nnc(-c3ccc(C)cc3)o2)sc(C(C)=O)c1C | -4.2 | . | . | 3.0 | 8.7 | 1483 | . | . | .
Oc1ccc(NCc2cccc(OCc3ccccc3)c2)cc1 | 13.9 | 1900 | 1844 | 2.8 | 23.9* | 1789 | -1.3 | -1.5 | 2.3
Cc1nn(C)c(C)c1NC(=O)CSc1nc(-c2ccccc2Cl)nc2c1cnn2-c1ccccc1 | -1.7 | . | . | 14.0 | 19.3* | 1882 | 4.4 | -1.5 | -2.1
CC(C)COC(=O)CNc1n[nH]c(=S)[nH]c1=O | 62.7* | . | . | 86.5* | 51.9* | 2814* | 78.4* | 57.8* | 52.0*
CN1/C(=C\C(=O)c2ccco2)C(C)(C)c2ccccc21 | 18.6 | . | . | 26.4* | 4.8 | 1942 | 19.4 | 11.2 | 12.9
Oc1ccc(-c2n[nH]c(=S)n2Cc2ccco2)cc1 | 5.5 | . | . | -4.8 | 6.5 | 1439 | . | . | .
COc1ccccc1C1=NN(C(=S)Nc2ccccc2)C(c2ccco2)C1 (stereo unspecified) | 18.8 | . | . | 22.6 | 19.1* | 1731 | 22.1* | 18.8 | 13.1
CCOC(=O)c1sc(=S)n(-c2ccccc2Cl)c1SC | 30.8* | . | . | 30.7* | 29.5* | 1889 | 40.4* | 35.9* | 28.7*
COC(=O)c1cc(Cl)c(NC(=O)c2ccc(C(C)(C)C)cc2)cc1OC | 8.2 | . | . | 19.7 | 4.8 | 1607 | . | . | .
CCn1c2c(c3cc(OCC(C)C)ccc31)CCCC2=O | 3.6 | . | . | 2.7 | -3.5 | 1436 | . | . | .
Cc1cc(C)nc(-n2nc(C)cc2NC(=O)CN2CCc3ccccc3C2)n1 | -2.3 | . | . | -3.6 | -2.8 | 1463 | . | . | .
C=CCSC1=Nc2cc(OC)c(OC)cc2C2=NC(=O)CN12 | 15.0 | 1868 | 1730 | 10.1 | 20.9* | 1797 | 29.3* | 18.5 | 17.9
CCCN1C(=O)C2(SC(NC(C)=O)=NN2C(C)=O)c2cc(C)ccc21 (stereo unspecified) | 3.9 | 1780 | 1740 | -0.3 | -0.1 | 1700 | . | . | .
Brc1cc2c(cc1C1Nc3ccccc3C3C=CCC31)OCO2 (stereo unspecified) | 3.2 | 1682 | 1653 | -1.6 | 1.7 | 1622 | . | . | .
COc1ccc2oc(C(=O)CCC(=O)O)c(N)c2c1 | 8.6 | . | . | 17.9 | 0.3 | 1609 | . | . | .
COc1ccc(OC)c(N/C(C)=C/C(=O)c2ccc(Br)cc2)c1 | 2.1 | 1973 | 1736 | -2.9 | -2.9 | 1560 | . | . | .
Cc1cc(C)c(S(=O)(=O)NC(C)C)c(C)c1-n1cnnn1 | 3.0 | 1627 | 1518 | -0.6 | 0.8 | 1477 | . | . | .
O=C(NCC1CCCO1)c1ccc(CSCc2cccc(F)c2)o1 (stereo unspecified) | 6.6 | 1856 | 1574 | -1.1 | 14.2 | 1771 | . | . | .
CCC(=O)Nc1cccc(-c2nc3ccccc3c(=O)o2)c1 | -12.7 | . | . | 18.3 | 18.8* | 1739 | 4.5 | 13.8 | 14.9
COc1ccc2cc(C#N)c(SCC(=O)NNC(=O)Cc3ccccc3)nc2c1 | 48.6* | . | . | 8.4 | 31.8* | 2781* | 54.3* | 41.9* | 37.3*
COc1ccc(CNC(=O)CSc2nc(-c3ccccc3)cc(-c3cccs3)c2C#N)cc1 | 55.0* | . | . | 22.5 | 14.4 | 3077* | 25.6* | 24.6* | 13.4
Cc1ccccc1Nc1nc(-c2ccccc2)c(C(=O)Nc2cccnc2)s1 | 26.5* | 2835* | 2456* | 17.7 | 24.5* | 1978* | 44.0* | 35.8* | 26.4*
SMILES | PPARg SRC-2 ag | SRC1 TRFRET art | SRC3 TRFRET art | PPARg SRC-3 ag | PPARg SRC1 recr | TR-FRET SRC-2 ct | PPARg SRC2 conf | PPARg SRC1 conf | PPARg SRC3 conf
CC(=O)C1=C(O)C(=O)N(c2nccs2)C1c1ccccc1 (stereo unspecified) | 27.0* | . | . | 16.2 | 10.2 | 1601 | 22.1* | 16.2 | 13.5
O=C(/C=C/c1ccccc1[N+](=O)[O-])N1CCN(c2ccccc2F)CC1 | 4.3 | 1935 | 1661 | 3.8 | 5.0 | 1618 | . | . | .
Cc1cccc(-c2ccc(C=Nc3c(C)n(C)n(-c4ccccc4)c3=O)o2)c1 | 30.0* | . | . | 38.7* | 22.7* | 1999* | 20.0 | 17.9 | 14.2
c1ccc(-c2nc(-c3cccs3)[nH]c2-c2ccccc2)cc1 | 18.1 | . | . | 24.0 | 24.6* | 1842 | 22.8* | 16.0 | 15.3
O=[N+]([O-])c1ccc(N/N=C/c2c[nH]c3ccccc23)cc1 | 12.1 | . | . | 6.4 | -1.1 | 1738 | . | . | .
Cn1ccnc1SCC(=O)Nc1cccc(S(=O)(=O)N2CCCCCC2)c1 | 6.1 | 1996 | 1653 | 5.8 | 6.7 | 1896 | . | . | .
CN(C)CCN1C(=O)C(O)=C(C(=O)c2cc3ccccc3o2)C1c1cccc(Br)c1 (stereo unspecified) | 44.8* | . | . | 58.4* | 36.3* | 2387* | 38.1* | 25.8* | 26.3*
COc1ccc(/C(C)=N/N=C2/NC(=O)CC(C(=O)O)S2)cc1 (stereo unspecified) | -3.4 | 1477 | 1614 | -0.9 | -7.7 | 1565 | . | . | .
S=c1[nH]cnc2sc(-c3ccccc3)cc12 | 51.7* | 3261* | 2631* | 30.1* | 46.4* | 2602* | 33.0* | 22.2* | 20.7
CCn1c(=O)cc(SCC(=O)NCc2ccccn2)c2ccccc21 | 25.8* | . | . | 18.3 | 20.1* | 1908 | 26.7* | 16.9 | 17.8
O=C(/C=C/c1ccc([N+](=O)[O-])cc1)NCCN1C(=O)S/C(=C\c2ccc(F)cc2)C1=O | -7.1 | 1841 | 1361 | -3.0 | -8.1 | 1623 | . | . | .
NS(=O)(=O)c1ccc(-c2ccc(/C=C3\C(=O)Nc4cc(Cl)ccc43)o2)cc1 | 16.4 | 1718 | 1999 | 16.4 | 26.6* | 1867 | 30.7* | 15.6 | 17.7
COc1cc(OC)cc(C(=O)N=c2sc3ccccc3n2C)c1 | 10.0 | 1871 | 1632 | 2.5 | 3.3 | 1838 | . | . | .
COC(=O)c1c(NC(=S)Nc2ccc(CC(=O)O)cc2)sc(C)c1C | 11.3 | 2214 | 1747 | 10.2 | 22.4* | 1741 | 50.3* | 36.2* | 31.1*
CCn1c(=O)cc(SCC(=O)NCc2ccc(C)cc2)c2ccccc21 | 70.2* | . | . | 75.6* | 50.0* | 3248* | 51.3* | 33.9* | 31.8*
COc1ccccc1NC(=O)Nc1cc(NC(=O)Nc2ccccc2OC)c(C)nc1C | -13.5 | 1912 | 1479 | -2.1 | -4.7 | 1384 | . | . | .

Screening data (PubChem BioAssay)
